DT40 TDP1 CPT: growth inhibition of DT40 Tdp1-/-;hTDP1 cells with camptothecin (screen for TDP1 inhibitors); chicken DT40 Tdp1-/-;hTDP1 cells + 20 nM CPT, ATP luminescence, 48 h; Potency, µM (top dose mostly 46.2 µM), inactives show at the top dose activity change, negative = growth inhibition, usual class: inhibitors; 420,000 compounds, 12% hits; AID 686979; further: potency means the concentration at half of the fitted maximal effect; nearly all actives have a fitted effect of over 55% in size
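Chicken DT40 Tdp1-/- cells complemented with human TDP1, 400 cells/well, exposed to compounds plus 20 nM camptothecin for at least 48 h at 37 C; viability read as ATP content by CellTiter-Glo luminescence.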
Gal4-VP16 FLuc: inhibits Gal4-VP16 luciferase reporter, ROR gamma counter-screen; Drosophila S2 Gal4-VP16 UAS-luciferase, luminescence, 20 h; Potency, µM (series often up to 53.6 µM), without a hit: at the top dose activity, negative = inhibition, usual class: inhibitors; 310,000 compounds, 3.5% hits; AID 2546;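 further: Gal4-VP16 expression switched on by copper sulfate through the metallothionein promoter; potency means the concentration at half of the fitted maximal effect; nearly all actives have a fitted effect of over 50% in size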
DT40 TDP1 no CPT: qHTS for Inhibitors of human tyrosyl-DNA phosphodiesterase 1 (TDP1): qHTS in cells in absence of CPT | DT40 Tdp1-/- hTDP1 cells, no CPT, ATP luminescence, 48 h | Potency, µM (highest dose often 46.2 µM), inactives show at the highest dose activity change, negative = growth inhibition, most hits filed as inhibitors | 420,000 compounds, 15% hits | AID 686978, 2013; further: potency means the concentration at half of the fitted maximal effect; nearly all actives have a fitted effect of over 55% in size
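No-CPT arm: Tdp1-/-;hTDP1 DT40 cells (400/well) plus compounds, incubated ≥48 hr at 37 °C. Readout CellTiter-Glo luminescence.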
ELG1 DNA repair: blocks ELG1-dependent DNA repair in HEK293T cells; HEK293T ELG1-luciferase reporter, luminescence, 16 h; DNA damage induced by 5-fluorouridine; Potency, µM (highest dose often 46.1 µM), inactives show at the highest dose activity change, negative = inhibition, hits mostly inhibitors; 330,000 compounds, 2.3% hits; AID 504467; further: potency means the concentration at half of the fitted maximal effect; nearly all actives have a fitted effect of over 55% in size
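Quantitative HTS, concentration-response format. 2,000 cells/well co-treated with 5-fluorouridine and compound, 16 hr in 5% CO2 at 37 °C; ONE-Glo luminescence read after 30 min.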
IL1B secr inh: inhibitors of inflammasome signaling (IL-1 beta secretion); activity change, % at 57.5 µM; THP-1 LPS/ATP IL-1B secretion, AlphaLISA, 16 h; hits give low values; 360,000 compounds, 4.7% hits; AID 743279; in the data active means activity change below about -50%; inconclusive means mostly about -30% to -49%
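THP-1 cells pretreated 1 hr with compounds (up to 57.5 uM final), then stimulated with LPS (250 ng/mL final) plus ATP (1.25 mM final); secreted IL-1B measured by AlphaLISA after 16 hr, decreased signal indicating inhibition.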
RORgamma inh: blocks mouse ROR gamma transcriptional activity; P51450; 310,000 compounds, 5.4% hits; Potency, µM (titrated, usually from 53.6 µM), inactives show top-dose activity change, negative = inhibition, usual class: inhibitors; Drosophila S2 Gal4-RORgamma UAS-luciferase reporter, 20 h; further: potency means the concentration at half of the fitted maximal effect; nearly all actives have a fitted effect of over 60% in size
Target sequence (P51450 whole entry, looked up, the tested form may be a part): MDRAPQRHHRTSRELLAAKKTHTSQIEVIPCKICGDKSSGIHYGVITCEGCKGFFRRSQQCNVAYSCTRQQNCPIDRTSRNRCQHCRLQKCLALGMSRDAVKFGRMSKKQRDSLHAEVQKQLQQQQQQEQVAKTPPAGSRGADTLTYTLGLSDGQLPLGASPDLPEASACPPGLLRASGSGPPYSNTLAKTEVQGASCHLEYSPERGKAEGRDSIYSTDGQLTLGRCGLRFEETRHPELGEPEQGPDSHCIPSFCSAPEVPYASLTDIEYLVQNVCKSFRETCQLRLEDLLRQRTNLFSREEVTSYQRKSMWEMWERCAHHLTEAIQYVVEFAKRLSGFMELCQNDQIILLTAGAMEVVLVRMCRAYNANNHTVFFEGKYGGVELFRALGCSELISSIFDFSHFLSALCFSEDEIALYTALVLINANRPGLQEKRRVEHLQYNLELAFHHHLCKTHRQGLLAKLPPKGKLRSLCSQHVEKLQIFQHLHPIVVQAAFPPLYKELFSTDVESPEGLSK
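ROR gamma transcriptional activity was tracked as Gal4-UAS luciferase output in stably transfected Drosophila Schneider cells, with compound added 1 hr before 700 uM copper sulfate induction and a 20 hr ambient-temperature incubation.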
An asterisk follows results filed as active; [ ] = another dose, or the depositor's remark. An excerpt weighted towards active compounds, which were near 21% of everything screened. Unless noted, the call rests on the fitted dose curve; in most records, active means well fitted curve in the direction sought with a large enough effect; inconclusive means small, poorly fitted or top-dose-only effect, or another doubt; inactive means no such curve, though single readings can be large; an effect the other way counts as inactive or inconclusive. On the % scale 0 is the no-effect control and ±100 the full control effect.

How did Cc1noc(C)c1-c1ccc2ncnc(NC3CCCc4ccccc43)c2c1 (centres undefined) do in these assays?
Gal4-VP16 FLuc: -4%; RORgamma inh: 28µM*

What do the screens show for `CCC(=O)N1CCc2cc(S(=O)(=O)CCC(=O)NCc3ccc(C)cc3)ccc21`?
DT40 TDP1 CPT: inconclusive; Gal4-VP16 FLuc: -2%; DT40 TDP1 no CPT: inconclusive; ELG1 DNA repair: 2%; IL1B secr inh: 27; RORgamma inh: -3%

How did CCOC(=O)c1ccc(NS(=O)(=O)c2ccc3c(c2)oc(=O)n3C)cc1 do in these assays?
DT40 TDP1 CPT: 3.7µM*; Gal4-VP16 FLuc: 0%; DT40 TDP1 no CPT: inconclusive; ELG1 DNA repair: -2%; IL1B secr inh: 8; RORgamma inh: inconclusive

Results for Cc1cccc(N2CCN(C(=O)C3CCN(S(=O)(=O)Cc4ccccc4)CC3)CC2)c1C ?
DT40 TDP1 CPT: 7.3µM*; DT40 TDP1 no CPT: 9.2µM*

How did COc1cc(NC(=O)COC(=O)Cc2ccc(-c3ccccc3)cc2)cc(OC)c1 do in these assays?
DT40 TDP1 CPT: 0%; Gal4-VP16 FLuc: -19%; DT40 TDP1 no CPT: -12%; ELG1 DNA repair: -7%; IL1B secr inh: -3; RORgamma inh: -3%

What do the screens show for `CC1=C(C)CC(C(=O)NCCc2ccc(F)cc2)C(C(=O)O)C1` (centres undefined)?
DT40 TDP1 CPT: -25%; Gal4-VP16 FLuc: -7%; DT40 TDP1 no CPT: -29%; ELG1 DNA repair: -2%; IL1B secr inh: -1; RORgamma inh: -26%

Results for COc1ccc([C@H]2C[C@H](O)[C@@H](n3cc(C4CC4)nn3)CN2Cc2cccs2)cc1 ?
DT40 TDP1 CPT: inconclusive; DT40 TDP1 no CPT: 12µM*; IL1B secr inh: 15

Results for O=c1[nH]c(CSc2nnc(-c3ccccc3)n2C2CCCCC2)nc2ccccc12 ?
DT40 TDP1 CPT: inconclusive; Gal4-VP16 FLuc: -4%; DT40 TDP1 no CPT: 21µM*; ELG1 DNA repair: -16%; IL1B secr inh: 5; RORgamma inh: -11%

What do the screens show for `CCN(CC(=O)Nc1ccc(NC(C)=O)cc1)C(=O)c1ccc(C(=O)c2ccccc2)cc1`?
DT40 TDP1 CPT: 4%; DT40 TDP1 no CPT: 0%; ELG1 DNA repair: -5%; IL1B secr inh: -3

Results for O=C1C2C3c4ccccc4C(c4ccccc43)[C@@H]2c2nc3ccccc3n21 (some centres undefined) ?
DT40 TDP1 CPT: 12µM*; Gal4-VP16 FLuc: -9%; DT40 TDP1 no CPT: 10µM*; ELG1 DNA repair: inconclusive; IL1B secr inh: 1; RORgamma inh: 11µM*

What do the screens show for `CCn1c(-c2ccc(-c3ccccc3)cc2)c[nH]c1=S`?
DT40 TDP1 CPT: inconclusive; Gal4-VP16 FLuc: 1.6µM*; DT40 TDP1 no CPT: inconclusive; ELG1 DNA repair: inconclusive; IL1B secr inh: 0; RORgamma inh: 1.8µM*

How did CC(C)OC(=O)C[C@H](NC(=O)OC(C)(C)C)c1ccccc1 do in these assays?
Gal4-VP16 FLuc: -6%[10 µM]; RORgamma inh: 2%[10 µM]

Results for Cc1c(C(=O)N/N=C/c2ccc(O)c(Br)c2)sc(N)c1C#N ?
DT40 TDP1 CPT: inconclusive; Gal4-VP16 FLuc: 11%; DT40 TDP1 no CPT: inconclusive; ELG1 DNA repair: -25%; IL1B secr inh: -96*; RORgamma inh: inconclusive

What do the screens show for `N#Cc1ccccc1NC(=S)NC(=O)C1CCC1`?
DT40 TDP1 CPT: -26%; Gal4-VP16 FLuc: -6%; DT40 TDP1 no CPT: 4%; ELG1 DNA repair: 2%; IL1B secr inh: 10; RORgamma inh: inconclusive

Results for COC(=O)c1ccccc1NC(=S)N1CCN(c2ccccc2)CC1 ?
DT40 TDP1 CPT: -1%; Gal4-VP16 FLuc: 0%; DT40 TDP1 no CPT: 0%; ELG1 DNA repair: -7%; IL1B secr inh: 12; RORgamma inh: -23%

How did Cc1ccc(NC(=O)COc2cccnc2[N+](=O)[O-])cc1S(=O)(=O)N1CCCCC1 do in these assays?
DT40 TDP1 CPT: 13µM*; Gal4-VP16 FLuc: inconclusive; DT40 TDP1 no CPT: 21µM*; ELG1 DNA repair: inconclusive; IL1B secr inh: -6; RORgamma inh: 22%

How did CCc1ccc(CSc2nc(-c3ccccc3F)nc3c2Cc2c(CO)cnc(C)c2O3)cc1 do in these assays?
DT40 TDP1 CPT: inconclusive; DT40 TDP1 no CPT: -22%

Results for COc1ccc(OC)c(C2=NS(=O)(=O)N(C)C(C(=O)Nc3cccc(C(C)=O)c3)=C2)c1 ?
DT40 TDP1 CPT: 21µM*; Gal4-VP16 FLuc: inconclusive; DT40 TDP1 no CPT: inconclusive; ELG1 DNA repair: inconclusive; IL1B secr inh: -1; RORgamma inh: 31%

What do the screens show for `COc1ccc2c(c1)cc1c(=O)n(CC(=O)NCCc3ccccc3)nc(C)n12`?
DT40 TDP1 CPT: 0%; DT40 TDP1 no CPT: -12%

Results for Cc1ccc(C)c(SCC(=O)OC/C(O)=C(\C#N)c2nc3ccccc3[nH]2)c1 ?
DT40 TDP1 CPT: inconclusive; Gal4-VP16 FLuc: inconclusive; DT40 TDP1 no CPT: inconclusive; ELG1 DNA repair: inconclusive; IL1B secr inh: -97*; RORgamma inh: 10µM*

What do the screens show for `O=C1C2C(c3ccccc3)CC=CC2C(c2ccc3ccccc3c2)N1Cc1ccccc1` (centres undefined)?
Gal4-VP16 FLuc: 2%; RORgamma inh: 42%

What do the screens show for `COc1ccc(/C=C2\SC(=O)N(CCNC(=O)Cc3coc4cc(OC)ccc34)C2=O)cc1`?
DT40 TDP1 CPT: inconclusive; Gal4-VP16 FLuc: 10%; DT40 TDP1 no CPT: inconclusive; ELG1 DNA repair: inconclusive; IL1B secr inh: 7; RORgamma inh: inconclusive

What do the screens show for `CN1CCN(C2Cc3cc(Cl)ccc3Sc3cc(F)ccc32)CC1` (centres undefined)?
DT40 TDP1 CPT: inconclusive; DT40 TDP1 no CPT: inconclusive; IL1B secr inh: -94*
